The full data set covers some 7,900 targets. This sample favours those with a hit. About 0.6% of all pairs of compound and target were hits. Values without a mark were called inactive.

Holding throughout (test): log2 fold change, soluble protein after heating vs DMSO (PISA); higher = thermal stabilisation; K562 cells, 10 uM, 30 min; active = over 0.2 and 3.5 SD of the protein, either way, in both replicates (recomputed)
Compound in assay [1]: CC[C@@H]1C(=O)N(C)c2cnc(Nc3ccc(C(=O)NC4CCN(C)CC4)cc3OC)nc2N1C1CCCC1
The method, boiled down: (§1)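 For each measurement, 10 μM compound was applied for 30 min to K562 cells at 2×10^6 cells/mL. Aliquots were heated for 3 min across 48°C-58°C, pooled, and extracted in PBS with 0.5% NP-40 at 4°C; the supernatant after 21,000xg for 90 min was soluble protein. This was quantified by TMTpro 16plex LC-MS/MS with channel sums equalised, and thermal stability was reported relative to control samples from duplicates, on a log2 fold-change scale.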

Compound in another assay: CC[C@@H]1C(=O)N(C)c2cnc(Nc3ccc(C(=O)N[C@H]4CC[C@H](N5CCN(CC6CC6)CC5)CC4)cc3OC)nc2N1C(C)C [volasertib]
The method, boiled down: as §1

Compound in assay [2]: CC[C@H](C)N1C=C(C2=C(C=C(C=C21)C3=CN=C(C=C3)N4CCNCC4)C(=O)NCC5=C(C=C(NC5=O)C)C)C
The method, boiled down:
as §1

Compound in another assay: CC[C@H](C)[C@@H](C(=O)N[C@@H]([C@@H](C)O)C(=O)N[C@@H](CC(C)C)C(=O)[C@]1(CO1)C)NC(=O)[C@H]([C@@H](C)CC)N(C)C(=O)C [epoxomicin]
The method, boiled down: as §1

Compound in assay [3]: CCn1c(C(=O)N(C2CC2)C2CC2)cc2c3c(ncn3C)c(Nc3cc(C)n(C)n3)nc21
The method, boiled down: as §1

Compound in assay [4]: CCn1cc(-c2ccnc3[nH]c(-c4cccc(CN(C)C)c4)cc23)c(-c2ccc(NC(=O)N(C)C)cc2)n1
The method, boiled down: as §1

Compound in assay [5]: CN(C)CC(=O)Nc1ccc2[nH]c(=O)c3ccccc3c2c1
The method, boiled down:
as §1

Compound in a further assay: CN(CCOC1=CC=C(C=C1)C[C@H]2C(=O)NC(=O)S2)C3=CC=CC=N3 (racemic) [rosiglitazone]
The method, boiled down: as §1

Compound in assay [6]: CN1C2=C(C3=C1C(=O)N(N=C3)CC4=CC(=CC=C4)N)SC(=C2)S(=O)C
The method, boiled down:
as §1

Compound in assay [7]: CN1CCC(CNc2ccc3ncc(-c4cccc(OC(F)(F)F)c4)n3n2)CC1
The method in brief: as §1

Chain of UniProt Q9Y2A7 (Q9Y2A7 whole entry, looked up): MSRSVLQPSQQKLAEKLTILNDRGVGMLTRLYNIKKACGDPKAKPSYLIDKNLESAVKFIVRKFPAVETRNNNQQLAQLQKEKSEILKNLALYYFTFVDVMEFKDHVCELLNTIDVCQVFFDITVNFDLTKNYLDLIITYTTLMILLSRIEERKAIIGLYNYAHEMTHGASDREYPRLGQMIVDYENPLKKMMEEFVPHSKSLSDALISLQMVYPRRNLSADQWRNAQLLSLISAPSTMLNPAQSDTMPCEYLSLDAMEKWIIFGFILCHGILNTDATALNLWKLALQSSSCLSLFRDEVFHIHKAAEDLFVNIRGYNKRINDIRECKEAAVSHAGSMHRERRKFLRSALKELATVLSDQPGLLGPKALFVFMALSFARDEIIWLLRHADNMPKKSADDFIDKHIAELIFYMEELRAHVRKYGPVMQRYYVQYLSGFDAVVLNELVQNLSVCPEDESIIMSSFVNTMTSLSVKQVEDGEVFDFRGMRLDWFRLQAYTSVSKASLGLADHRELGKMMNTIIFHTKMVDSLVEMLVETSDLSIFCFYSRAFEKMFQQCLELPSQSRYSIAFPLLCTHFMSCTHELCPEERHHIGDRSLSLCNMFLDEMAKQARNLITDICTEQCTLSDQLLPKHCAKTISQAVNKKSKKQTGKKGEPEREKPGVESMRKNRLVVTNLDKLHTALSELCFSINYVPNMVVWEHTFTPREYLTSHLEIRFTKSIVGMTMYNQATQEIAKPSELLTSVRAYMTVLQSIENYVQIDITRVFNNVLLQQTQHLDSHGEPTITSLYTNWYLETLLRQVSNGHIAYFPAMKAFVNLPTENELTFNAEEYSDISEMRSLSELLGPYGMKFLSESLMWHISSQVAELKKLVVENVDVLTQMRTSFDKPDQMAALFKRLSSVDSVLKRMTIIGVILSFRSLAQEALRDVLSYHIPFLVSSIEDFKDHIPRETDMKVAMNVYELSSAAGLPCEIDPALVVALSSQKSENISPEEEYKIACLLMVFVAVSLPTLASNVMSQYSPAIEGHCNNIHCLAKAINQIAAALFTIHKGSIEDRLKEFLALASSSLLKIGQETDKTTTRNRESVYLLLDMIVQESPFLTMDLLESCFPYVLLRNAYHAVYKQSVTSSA
Chain of UniProt P48645 (P48645 whole entry, looked up): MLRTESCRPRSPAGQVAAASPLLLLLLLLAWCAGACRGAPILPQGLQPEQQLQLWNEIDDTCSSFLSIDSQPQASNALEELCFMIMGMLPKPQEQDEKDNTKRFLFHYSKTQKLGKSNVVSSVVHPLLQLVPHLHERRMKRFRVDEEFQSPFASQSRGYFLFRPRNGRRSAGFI
Chain of UniProt P19338 (P19338 whole entry, looked up): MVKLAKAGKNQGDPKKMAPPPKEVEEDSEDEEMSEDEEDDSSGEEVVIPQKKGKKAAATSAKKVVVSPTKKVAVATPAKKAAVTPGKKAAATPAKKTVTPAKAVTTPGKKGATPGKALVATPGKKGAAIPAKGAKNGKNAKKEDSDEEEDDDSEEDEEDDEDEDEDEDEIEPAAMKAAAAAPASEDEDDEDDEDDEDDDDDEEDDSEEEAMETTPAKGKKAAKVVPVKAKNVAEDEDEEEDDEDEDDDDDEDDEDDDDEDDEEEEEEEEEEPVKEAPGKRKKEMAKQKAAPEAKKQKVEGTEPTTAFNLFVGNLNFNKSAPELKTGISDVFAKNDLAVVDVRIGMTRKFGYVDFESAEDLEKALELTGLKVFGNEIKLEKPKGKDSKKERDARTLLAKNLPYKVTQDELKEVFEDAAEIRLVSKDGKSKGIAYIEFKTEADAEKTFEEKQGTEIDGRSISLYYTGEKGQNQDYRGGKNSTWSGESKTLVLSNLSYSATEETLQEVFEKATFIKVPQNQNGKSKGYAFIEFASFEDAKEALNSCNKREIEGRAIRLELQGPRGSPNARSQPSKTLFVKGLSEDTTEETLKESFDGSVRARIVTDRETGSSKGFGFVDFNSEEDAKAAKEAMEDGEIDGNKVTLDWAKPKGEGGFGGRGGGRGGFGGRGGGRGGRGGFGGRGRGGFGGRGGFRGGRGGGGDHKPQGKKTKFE
Chain of UniProt Q9HBL8 (Q9HBL8 whole entry, looked up): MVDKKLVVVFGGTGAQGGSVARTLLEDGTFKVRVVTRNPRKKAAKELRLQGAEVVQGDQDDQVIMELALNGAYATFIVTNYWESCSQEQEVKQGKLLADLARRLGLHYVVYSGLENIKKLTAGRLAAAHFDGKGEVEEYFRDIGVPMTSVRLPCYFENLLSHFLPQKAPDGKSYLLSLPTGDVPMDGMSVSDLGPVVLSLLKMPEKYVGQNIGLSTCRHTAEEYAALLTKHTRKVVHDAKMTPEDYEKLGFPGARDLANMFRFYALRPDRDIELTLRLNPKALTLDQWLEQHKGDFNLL
Chain of UniProt O75323 (O75323 whole entry, looked up): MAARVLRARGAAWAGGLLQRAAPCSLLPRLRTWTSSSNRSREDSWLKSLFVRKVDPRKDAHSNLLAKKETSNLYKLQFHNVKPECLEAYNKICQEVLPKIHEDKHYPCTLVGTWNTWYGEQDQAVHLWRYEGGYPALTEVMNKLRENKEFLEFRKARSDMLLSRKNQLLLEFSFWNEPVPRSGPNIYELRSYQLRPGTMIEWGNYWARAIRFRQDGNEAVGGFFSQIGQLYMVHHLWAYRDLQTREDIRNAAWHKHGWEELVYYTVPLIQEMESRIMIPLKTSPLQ
Chain of UniProt P35580 (P35580 whole entry, looked up): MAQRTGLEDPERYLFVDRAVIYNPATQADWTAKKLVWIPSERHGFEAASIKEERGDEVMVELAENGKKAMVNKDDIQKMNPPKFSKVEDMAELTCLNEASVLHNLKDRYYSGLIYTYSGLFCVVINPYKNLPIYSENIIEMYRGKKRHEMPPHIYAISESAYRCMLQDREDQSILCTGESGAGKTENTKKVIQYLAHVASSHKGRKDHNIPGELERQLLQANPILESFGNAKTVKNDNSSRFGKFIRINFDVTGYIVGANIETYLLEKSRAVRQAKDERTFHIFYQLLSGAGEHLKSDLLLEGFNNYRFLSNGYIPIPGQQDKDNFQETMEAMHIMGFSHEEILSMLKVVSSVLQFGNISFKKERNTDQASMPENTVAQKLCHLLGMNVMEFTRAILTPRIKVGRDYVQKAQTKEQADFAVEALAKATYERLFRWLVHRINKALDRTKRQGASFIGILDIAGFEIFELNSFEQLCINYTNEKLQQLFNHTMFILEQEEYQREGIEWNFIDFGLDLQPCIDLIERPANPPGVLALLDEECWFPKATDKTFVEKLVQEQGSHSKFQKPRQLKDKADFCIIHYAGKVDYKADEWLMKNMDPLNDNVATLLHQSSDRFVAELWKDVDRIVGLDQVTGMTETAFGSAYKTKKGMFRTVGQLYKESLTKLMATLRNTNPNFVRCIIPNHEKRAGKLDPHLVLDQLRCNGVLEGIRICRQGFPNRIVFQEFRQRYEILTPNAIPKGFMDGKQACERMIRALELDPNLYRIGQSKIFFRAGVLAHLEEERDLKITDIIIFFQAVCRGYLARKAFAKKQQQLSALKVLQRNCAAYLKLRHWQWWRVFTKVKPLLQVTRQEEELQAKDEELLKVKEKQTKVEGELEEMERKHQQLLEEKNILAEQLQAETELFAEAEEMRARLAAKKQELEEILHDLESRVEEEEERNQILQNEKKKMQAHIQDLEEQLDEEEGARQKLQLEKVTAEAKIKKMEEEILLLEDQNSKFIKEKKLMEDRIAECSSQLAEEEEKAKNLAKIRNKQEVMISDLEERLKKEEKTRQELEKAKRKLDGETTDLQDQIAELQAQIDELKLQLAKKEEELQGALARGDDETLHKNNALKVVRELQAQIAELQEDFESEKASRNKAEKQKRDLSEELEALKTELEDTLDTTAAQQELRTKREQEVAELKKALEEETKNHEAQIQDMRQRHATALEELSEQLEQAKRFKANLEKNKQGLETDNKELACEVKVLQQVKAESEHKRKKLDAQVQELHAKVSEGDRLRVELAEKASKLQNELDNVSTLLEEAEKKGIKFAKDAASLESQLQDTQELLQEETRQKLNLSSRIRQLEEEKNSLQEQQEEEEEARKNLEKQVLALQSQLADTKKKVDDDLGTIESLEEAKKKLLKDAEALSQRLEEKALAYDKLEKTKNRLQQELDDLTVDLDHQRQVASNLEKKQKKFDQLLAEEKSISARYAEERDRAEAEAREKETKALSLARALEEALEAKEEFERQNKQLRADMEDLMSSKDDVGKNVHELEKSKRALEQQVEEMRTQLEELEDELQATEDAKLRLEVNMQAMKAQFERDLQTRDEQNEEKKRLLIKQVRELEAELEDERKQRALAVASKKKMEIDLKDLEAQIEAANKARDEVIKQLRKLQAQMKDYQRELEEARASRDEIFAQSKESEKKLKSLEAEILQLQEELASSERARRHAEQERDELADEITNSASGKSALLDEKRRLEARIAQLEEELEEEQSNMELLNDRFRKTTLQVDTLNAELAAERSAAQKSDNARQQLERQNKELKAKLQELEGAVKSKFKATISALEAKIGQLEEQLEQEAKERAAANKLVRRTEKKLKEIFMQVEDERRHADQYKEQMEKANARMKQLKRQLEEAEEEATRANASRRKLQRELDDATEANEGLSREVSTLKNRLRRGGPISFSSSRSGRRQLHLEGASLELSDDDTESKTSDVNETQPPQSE
Chain of UniProt Q16656 (Q16656 whole entry, looked up): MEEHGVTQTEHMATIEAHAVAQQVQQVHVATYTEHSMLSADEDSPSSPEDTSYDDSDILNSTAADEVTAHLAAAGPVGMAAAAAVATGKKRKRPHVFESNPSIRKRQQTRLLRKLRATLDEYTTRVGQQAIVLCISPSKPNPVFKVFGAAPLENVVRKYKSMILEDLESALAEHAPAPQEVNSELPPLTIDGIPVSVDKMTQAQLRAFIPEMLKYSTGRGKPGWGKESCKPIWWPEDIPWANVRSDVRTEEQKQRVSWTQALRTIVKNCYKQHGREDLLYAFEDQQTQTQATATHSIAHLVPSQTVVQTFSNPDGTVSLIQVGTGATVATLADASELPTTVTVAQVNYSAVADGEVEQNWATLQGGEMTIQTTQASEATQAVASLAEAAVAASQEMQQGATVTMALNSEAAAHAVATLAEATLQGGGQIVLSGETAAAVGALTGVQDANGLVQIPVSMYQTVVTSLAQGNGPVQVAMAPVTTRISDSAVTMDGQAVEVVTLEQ

For the target NCKAP1 isoform 2 (UniProt Q9Y2A7), the log2 fold change in assay [1] is 0.002; in the assay with volasertib, -0.25 (active); in assay [2], 0.031; in the assay with epoxomicin, 0.01; in assay [3], -0.003; in assay [4], -0.036. In addition, the log2 fold change is 0.043 in assay [5], 0.011 with rosiglitazone, -0.042 in assay [6] and -0.027 in assay [7].
Regarding NMU (UniProt P48645), the log2 fold change is 0.094 in [1]; 0.072 with volasertib; 0 in assay [2]; 0.077 with epoxomicin; -0.044 in assay [3]; 0.008 in [4]. In addition, the log2 fold change in [5] is -0.017; with rosiglitazone, -0.021; in assay [6] it was -0.008; in [7] it was 0.271.
In the case of NR2C2AP isoform 2 (UniProt Q86WQ0), the log2 fold change was -0.108 in [1]; -0.061 with volasertib; -0.018 in assay [2]; 0.023 with epoxomicin; -0.055 in assay [3]; 0.018 in [4]. Moreover, the log2 fold change in [5] is 0; with rosiglitazone, 0.039; in assay [6], -0.223; in assay [7], -0.152.
In the case of NRF1 isoform 4 (UniProt Q16656), the log2 fold change was -0.173 in assay [1]; -0.501 (active) with volasertib; 0.087 in assay [2]; 0.268 with epoxomicin; -0.056 in assay [3]; 0.035 in assay [4]. For the same target, the log2 fold change in assay [5] is 0.08; in the assay with rosiglitazone, 0.1; in assay [6], -0.084; in assay [7], 0.037.
For the target MON2 isoform 5 (UniProt Q7Z3U7), the log2 fold change is -0.125 in assay [1]; -0.377 (active) in the assay with volasertib; 0.06 in [2]; 0.023 in the assay with epoxomicin; 0 in [3]; -0.028 in [4]. Further, the log2 fold change in assay [5] is 0.031; with rosiglitazone, 0.062; in assay [6], -0.064; in [7], -0.158.
Turning to NUDT16 (UniProt Q96DE0), the log2 fold change is 0.038 in assay [1]; 0.033 in the assay with volasertib; -0.059 in [2]; 0.009 with epoxomicin; -0.019 in assay [3]; -0.073 in assay [4]. Further, the log2 fold change was -0.011 in assay [5], -0.048 with rosiglitazone, -0.069 in assay [6] and -0.035 in [7].
As for NCL (UniProt P19338), the log2 fold change in assay [1] is 0.167; with volasertib, 0.173; in [2], -0.011; with epoxomicin, -0.427; in [3], 0.022; in [4] it was 0.336. In addition, the log2 fold change in assay [5] was -0.06; in the assay with rosiglitazone it was -0.194; in [6], 0.393; in [7] it was 0.293.
As to NDUFA12 (UniProt Q9UI09), the log2 fold change is -0.135 in [1]; -0.244 with volasertib; 0.081 in assay [2]; 0.046 with epoxomicin; -0.063 in [3]; -0.173 in assay [4]. The log2 fold change was 0.119 in assay [5], 0.082 with rosiglitazone, -0.054 in assay [6] and -0.632 (active) in [7].
NMRAL1 (UniProt Q9HBL8): the log2 fold change in assay [1] was 0.27; in the assay with volasertib, 0.294; in assay [2] it was 0.105; with epoxomicin, 0.035; in assay [3], 0.01; in [4], 0.055. Besides, the log2 fold change in assay [5] was 0.122; in the assay with rosiglitazone, 0.011; in assay [6], 0.059; in assay [7], 0.526.
MRPS15 (UniProt P82914): the log2 fold change in assay [1] was -0.021; with volasertib, -0.048; in assay [2], 0.163; with epoxomicin it was -0.007; in assay [3], -0.084; in assay [4] it was -0.115. In addition, the log2 fold change was -0.01 in assay [5], 0.032 with rosiglitazone, 0.049 in assay [6] and 0.042 in assay [7].
Take NDUFB10 (UniProt O96000): the log2 fold change in assay [1] was -0.008; with volasertib it was 0.056; in assay [2], -0.007; with epoxomicin it was 0.001; in [3], 0; in [4] it was 0.03. Also, the log2 fold change in assay [5] is -0.005; with rosiglitazone it was 0.013; in assay [6] it was -0.043; in [7], -0.237 (active).
For MYH10 isoform 3 (UniProt P35580), the log2 fold change in [1] was -0.082; with volasertib, -0.216 (active); in [2], 0.026; with epoxomicin, 0.094; in [3], -0.025; in assay [4], -0.036. In addition, the log2 fold change in assay [5] was 0.024; with rosiglitazone, 0.022; in assay [6], -0.064; in assay [7] it was -0.077.
NPEPPS (UniProt P55786): the log2 fold change in assay [1] is -0.005; in the assay with volasertib, -0.023; in assay [2], 0.079; with epoxomicin, -0.022; in assay [3] it was 0.082; in [4], -0.102. Moreover, the log2 fold change in assay [5] is 0.007; with rosiglitazone, 0.046; in [6], -0.098; in assay [7], -0.141.
Turning to NME1 isoform 2 (UniProt P15531), the log2 fold change in assay [1] is 0.061; with volasertib it was 0.046; in assay [2], 0.03; with epoxomicin it was -0.01; in assay [3] it was -0.087; in [4] it was -0.134. Further, the log2 fold change in assay [5] was -0.028; with rosiglitazone it was 0.024; in assay [6], -0.184; in [7], -0.039.
Regarding NIPSNAP2 (UniProt O75323), the log2 fold change was 0.043 in assay [1]; 0.009 in the assay with volasertib; -0.003 in assay [2]; 0.07 with epoxomicin; 0.009 in assay [3]; -0.115 in assay [4]. Moreover, the log2 fold change in assay [5] is -0.041; in the assay with rosiglitazone, 0.005; in [6], -0.083; in [7], 0.028.

Values taken from the supplement of paper PMC10849652.
